One experiment deals with AAK1. Particulars: concentration: 1 μM, replicates: in singlicate; n = 1.
Another experiment relates to ABL1-nonphosphorylated. Particulars: concentration: 1 μM, replicates: in singlicate; n = 1.
Another experiment deals with ABL1-phosphorylated. As to conditions: concentration: 1 μM, replicates: in singlicate; n = 1.
The test system of the next experiment is ABL2. As to conditions: concentration: 1 μM, replicates: in singlicate; n = 1.
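Wherever %Inh is given: KINOMEscan kinase panel screen.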
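Wherever Kd is given: kd values determined as follow-up on hits from a single-replicate KINOMEscan panel screen.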

For `COc1cc2ncn(-c3cc(OCc4ccncc4Br)c(C(N)=O)s3)c2cc1OC` [GW854278], the “%Inh” value in the experiment on AAK1 amounted to 17%; with ABL1-nonphosphorylated, 15%; in the experiment with ABL1-phosphorylated it was 0%; in the experiment on ABL2, 5%.

On to `Cc1c(Cn2c(C)nn3c(=O)cc(N4CCO[C@H](C)C4)nc23)cccc1C(F)(F)F` [GSK2373690], for which the “%Inh” value worked out at 0% with AAK1, 0% in the experiment on ABL1-nonphosphorylated, 2% with ABL1-phosphorylated and 24% in the experiment on ABL2.

Turning to `CN(C)c1cc(-c2ccc3c(N)n[nH]c3c2)nc(N)n1` [GSK2219329], the Kd (usually the concentration at which binding is half-saturated) with ZAK was > 10 µM. The “%Inh” value with AAK1 was 10%; in the experiment with ABL1-nonphosphorylated, 0%; in the experiment on ABL1-phosphorylated it was 0%; in the experiment with ABL2 it was 0%.

For the molecule `Nc1n[nH]c2ncc(-c3ccccc3)cc12` [SB-517081], the “%Inh” value is on record as 36% in the experiment on AAK1, 0% with ABL1-nonphosphorylated, 18% with ABL1-phosphorylated and 17% in the experiment with ABL2.

Turning to `O=c1cc(N2CCOCC2)nc2n(Cc3ccc(F)c(Cl)c3)ccn12` [GSK2297099], the “%Inh” value is 24% in the experiment with AAK1, 0% in the experiment on ABL1-nonphosphorylated, 0% in the experiment with ABL1-phosphorylated and 0% in the experiment on ABL2.

With `Fc1cccc(CSc2nnc(-c3ccc4c(c3)CCO4)o2)c1`, the “%Inh” value in the experiment with AAK1 worked out at 25%; with ABL1-nonphosphorylated it was 20%; in the experiment with ABL1-phosphorylated, 7%; with ABL2, 22%.

In the case of `O=C(Nc1ccc2c(c1)OCO2)NC1CCN(c2ccnc(NCc3ccc(F)cc3)n2)CC1` [GSK1379859], the “%Inh” value in the experiment on AAK1, in the experiment on ABL1-nonphosphorylated, in the experiment with ABL1-phosphorylated and in the experiment with ABL2 was 0% each time.

Consider `Cc1nnc(-c2ccc(C)c(-c3ccc(C(=O)O)cc3)c2)o1` [GW608005], for which the “%Inh” value with AAK1, in the experiment with ABL1-nonphosphorylated, in the experiment with ABL1-phosphorylated and in the experiment with ABL2 was 0% in each case.

Consider `CCn1c(-c2ccoc2)nc2cnccc21` [SB-733887], for which the “%Inh” value is on record as 1% with AAK1, 1% in the experiment with ABL1-nonphosphorylated, 17% in the experiment with ABL1-phosphorylated and 10% with ABL2.

As for `O=C(NCc1cccs1)c1cc(C(=O)c2c(Cl)cccc2Cl)c[nH]1` [GW823670], the “%Inh” value is on record as 0% with AAK1, 18% in the experiment on ABL1-nonphosphorylated, 27% with ABL1-phosphorylated and 0% in the experiment with ABL2.

Regarding `CCCNC(=O)Nc1ccc(Oc2ncnc3ccn(C)c23)cc1`, the “%Inh” value came out at 13% in the experiment on AAK1, 30% in the experiment on ABL1-nonphosphorylated, 6% with ABL1-phosphorylated and 4% in the experiment with ABL2.

On to `C[C@@H]1CC[C@H](C(=O)NC2CCCCC2)CN1c1cc(-c2ccc3c(N)n[nH]c3c2)nc(N)n1` [GSK2291363], for which the “%Inh” value in the experiment on AAK1 was 55%; in the experiment on ABL1-nonphosphorylated, 5%; in the experiment with ABL1-phosphorylated it was 0%; in the experiment on ABL2, 20%.

On to `O=C1NC(=O)C(c2ccccc2)=C1Nc1cccc(O)c1` [SB-390534], for which the “%Inh” value in the experiment with AAK1 is recorded as 0%; in the experiment with ABL1-nonphosphorylated it was 22%; with ABL1-phosphorylated it was 5%; in the experiment with ABL2, 1%.

On to `COc1cccc(C2=C(N(C)c3ccccc3)C(=O)NC2=O)c1` [SB-334865], for which the “%Inh” value in the experiment on AAK1 stood at 0%; with ABL1-nonphosphorylated, 5%; with ABL1-phosphorylated, 3%; in the experiment with ABL2 it was 14%.

`CCS(=O)(=O)c1ccc(OC)c(Nc2ncc(-c3ccc(F)cc3)o2)c1.Cl` [GW591947]: the “%Inh” value was determined as 4% with AAK1, 0% in the experiment on ABL1-nonphosphorylated, 0% in the experiment on ABL1-phosphorylated and 0% with ABL2.

For `Cn1c(=O)c(F)c(Nc2ccc(I)cc2F)c2c(=O)n(OC[C@H](O)CO)cnc21`, the “%Inh” value with AAK1 amounted to 10%; in the experiment with ABL1-nonphosphorylated, 54%; in the experiment on ABL1-phosphorylated, 41%; with ABL2 it was 3%.

As to `Cl.c1ccc(Cn2cnc3cc(Nc4ncnc5ccccc45)ccc32)cc1` [GW272142], the “%Inh” value worked out at 5% with AAK1, 0% with ABL1-nonphosphorylated, 0% in the experiment on ABL1-phosphorylated and 9% with ABL2.

With `CCC(=O)c1c(-c2ccccc2)c2cc(Cl)ccc2c(=O)n1Cc1cc(S(C)(=O)=O)n(CC(N)=O)n1`, the “%Inh” value in the experiment on AAK1 amounted to 0%; with ABL1-nonphosphorylated it was 44%; in the experiment on ABL1-phosphorylated, 9%; in the experiment on ABL2 it was 0%.

Regarding `COc1cc2ncn(-c3cc(OCc4ccncc4)c(C(N)=O)s3)c2cc1OC` [GSK336313], the “%Inh” value came out at 58% with AAK1, 0% in the experiment on ABL1-nonphosphorylated, 7% in the experiment on ABL1-phosphorylated and 0% with ABL2.

In the case of `Cc1ccccc1COc1cc(-n2cnc3cc(Cl)ccc32)sc1C(N)=O` [GW813349], the “%Inh” value was found to be 2% in the experiment with AAK1, 9% in the experiment with ABL1-nonphosphorylated, 14% in the experiment with ABL1-phosphorylated and 13% in the experiment on ABL2.

As to `Cc1cccc(-c2nc(Nc3ccc4c(cnn4C)c3)c3ccccc3n2)n1` [GW876731], the “%Inh” value in the experiment on AAK1, with ABL1-nonphosphorylated, in the experiment on ABL1-phosphorylated and in the experiment with ABL2 was 0% each time.

As for `COC(=O)c1c(-c2ccccc2)c2cc(Br)ccc2c(=O)n1Cc1ccc(S(C)(=O)=O)cc1`, the “%Inh” value with AAK1 came to 27%; in the experiment with ABL1-nonphosphorylated it was 25%; in the experiment with ABL1-phosphorylated, 9%; with ABL2, 32%.

Take `COc1ccc(-c2cc3c(C)nc(N)nc3n([C@H]3CC[C@H](OCCO)CC3)c2=O)cn1`: the “%Inh” value in the experiment on AAK1, in the experiment with ABL1-nonphosphorylated, in the experiment on ABL1-phosphorylated and in the experiment on ABL2 was 0% throughout.

For the molecule `COc1ccc(-n2cnc3c(N)ncnc32)cc1` [SKF-97236], the “%Inh” value in the experiment on AAK1 is given as 15%; in the experiment with ABL1-nonphosphorylated it was 28%; with ABL1-phosphorylated it was 1%; in the experiment with ABL2, 10%.

Turning to `CCC(=O)c1c(-c2ccccc2)c2cc(Cl)ccc2c(=O)n1Cc1cc(S(C)(=O)=O)n(CC(F)F)n1`, the “%Inh” value with AAK1 is recorded as 0%; with ABL1-nonphosphorylated, 23%; in the experiment on ABL1-phosphorylated it was 2%; with ABL2 it was 0%.

On to `Cc1cc(Nc2nc(-c3cccc(C)n3)nc3ccccc23)ccn1` [GW872411], for which the “%Inh” value is recorded as 0% in the experiment on AAK1, 52% with ABL1-nonphosphorylated, 13% in the experiment on ABL1-phosphorylated and 0% with ABL2.

Take `Cc1nn2c(=O)cc(N3CCOCC3)nc2n1Cc1cccc(Cl)c1Cl` [GSK2342769]: the “%Inh” value is 14% in the experiment with AAK1, 0% in the experiment with ABL1-nonphosphorylated, 0% with ABL1-phosphorylated and 9% in the experiment with ABL2.

With `Cl.NS(=O)(=O)c1cccc(Nc2cc(-c3ccc(F)cc3)n[nH]2)c1` [GW824645], the “%Inh” value came to 9% in the experiment on AAK1, 5% in the experiment on ABL1-nonphosphorylated, 24% in the experiment on ABL1-phosphorylated and 0% with ABL2.

For the molecule `CCc1nc(-c2cccc(C)c2)c(-c2ccncc2)s1`, the “%Inh” value in the experiment on AAK1 was 0%; with ABL1-nonphosphorylated it was 60%; with ABL1-phosphorylated, 11%; in the experiment on ABL2, 6%.

(Values after paper PMC5540273 (PLoS ONE, 2017).)
